The text below walks through data of PubChem BioAssay (Tox21).

Results filed as inconclusive are left out. Entries that show only a call come without a potency. Activity calls are given as the source filed them. Calls follow the shape of the dose curve; as a rule, active = well fitted activation curve with a large enough effect in the repeat runs; inconclusive = weak or mixed curves; inactive = no such curve, though single readings can be large or run the other way.

Nuclear receptor subfamily 1 group I member 3 (Homo sapiens), sequence (Q14994 whole entry, looked up): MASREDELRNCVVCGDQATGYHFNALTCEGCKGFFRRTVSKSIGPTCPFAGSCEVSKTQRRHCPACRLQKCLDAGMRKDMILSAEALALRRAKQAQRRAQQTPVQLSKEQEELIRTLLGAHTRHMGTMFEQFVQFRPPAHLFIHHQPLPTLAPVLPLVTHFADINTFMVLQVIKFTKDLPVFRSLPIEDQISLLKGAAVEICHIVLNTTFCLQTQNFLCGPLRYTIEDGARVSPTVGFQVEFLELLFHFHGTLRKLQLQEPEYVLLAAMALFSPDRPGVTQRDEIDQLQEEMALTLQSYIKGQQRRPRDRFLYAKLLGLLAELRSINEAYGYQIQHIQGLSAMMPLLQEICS

The experiment addresses Nuclear receptor subfamily 1 group I member 3 (Homo sapiens) (UniProt Q14994). In words: qHTS assay to identify small molecule agonists of the constitutive androstane receptor (CAR) signaling pathway (AID 1224839).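 Also: HepG2 cells stably carrying human CAR and a CYP2B6 luciferase reporter; nearly all actives have a fitted effect of over 15% in size.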 Particulars: HepG2 hCAR CYP2B6-luciferase, agonist mode, 24 h; series mostly up to 92.4 µM. An excerpt: National Center for Advancing Translational Sciences [NCATS] NIH Chemical Genomics Center [NCGC] U.S. Environmental Protection Agency [EPA] National Institutes of Environmental Health Sciences [NIEHS] National Toxicology Program [NTP] Assay overview: The constitutive androstane receptor (CAR) is a nuclear receptor which regulates multiple drug metabolizing enzymes (DMEs) and transporters. Activating CAR will generally increase the transcription and subsequent translation of CYP2B6 and CYP3A4. These two DMEs represent about 50% of the drug metabolizing potential in the body. […] Recently, there have also been studies performed indicating CARs role in energy metabolism and cancer therapy. Therefore, inducing CARs activity could have a potential effect on diabetes and cancer. Identifying environmental toxins and compounds which modulate CAR, through the use of the Tox21 10K compound collection, will be an important step in determining the toxicity and potential therapeutic effects these factors will have on the human body.
Assay Protocol Summary: A double-stable (hCAR and CYP2B6-2.2kb) transfected cell line, derived from human hepatoma (HepG2) cells, was utilized for the duration of the quantitative high-throughput screens. The HepG2-CYP2B6-hCAR cells suspended in DMEM culture medium supplemented with 10% FBS, 5 ug/mL blasticidin, 0.5 mg/mL geneticin, 100 U/mL penicillin and 100 ug/mL streptomycin were dispensed at 2500 cells/4 uL/well in 1536-well white solid bottom plates using a Multidrop Combi. After the assay plates were incubated at 37 C/5% CO2 for 4 hrs, 23 nL of compounds at 15 concentrations (from 5-48 columns) or positive control (from 1 to 4 columns) were transferred to the assay plates using a Pintool station. One uL of PK11195, was added using a Flying Reagent Dispenser to generate a final concentration of 0.75 uM PK11195 inside each well. After a 24 hr incubation period at 37 C/5% CO2, four uL of ONE-Glo reagent was added into the assay plates using a Flying Reagent Dispenser. After a 30 min incubation period at room temperature, the luminescence intensity in the assay plates was measured using a ViewLux plate reader.
Turning to `C[C@@H](Oc1ccc(CNC(=O)c2cccnc2Oc2ccc3c(c2)OCO3)c(F)c1)C(=O)O`, the Potency entry is “inactive”. On the same count and under the same terms, the value for `Cc1cccc(C)c1NC(=O)c1ccccc1C(=O)O` was “inactive”; that for `CCN(C)C(=O)Oc1cccc([C@H](C)N(C)C)c1` was “inactive”; that for `O=P(O)(O)OP(=O)(O)O` was “inactive”. For `CC(C)NCC(O)COc1ccc(COCCOC(C)C)cc1` (stereo not given), the Potency result was “inactive”. Still for that read-out and setting: then `C=Cc1ccccn1`, with “inactive”. With `O=C(O)CCSSCCC(=O)O`, the Potency entry is “inactive”. On the same count and under the same terms, the value for `O=C(CCN1CCN(CCO)CC1)N1c2ccccc2Sc2ccc(C(F)(F)F)cc21` was “inactive”; that for `CC/C=C\CC1=C(C)CCC1=O` was “inactive”. Regarding `CCC(C=O)CC`, the Potency entry is “inactive”. Same read-out and setting: then `CCOCCOCCOCC`, with “inactive”; and `C[C@@H](O)[C@H]1C(=O)N2C(C(=O)O)=C(SCCN=CN)C[C@H]12`, with “inactive”. The same measure, in the same setting: then `COc1cc(NS(=O)(=O)c2ccc(N)cc2)nc(OC)n1`, with “inactive”. The same measure, in the same setting: then `Cc1c(I)c(=O)n(-c2ccccc2)n1C`, with “inactive”.

Turning to `Nc1cccc(O)c1`, the Potency result is “inactive”.

On to `O=C(OCc1ccccc1)C(=O)OCc1ccccc1`, for which the Potency result is “inactive”. Same read-out and setting: the value for `Nc1ccc([N+](=O)[O-])c(N)c1` was “inactive”; that for `COP(=O)(OC)OC(c1ccc(Cl)cc1)P(=O)(OC)OC` (stereo not given) was “inactive”. Turning to `COc1ccc2c(c1)C(=O)N(CCc1ccc(S(=O)(=O)NC(=O)NC3CCCCC3)cc1)C(=O)C2(C)C`, the Potency entry was “inactive”. Still for that read-out and setting: then `c1ccc2nccnc2c1`, with “inactive”.

As to `C=C(C)C(=O)OCC(C)(C)COC(=O)C(=C)C`, the Potency entry is “inactive”. Same read-out and setting: then `Nc1ccc(S(=O)(=O)Nc2ccc(Cl)nn2)cc1`, with “inactive”; and `C=COCCOCCOCCOC=C`, with “inactive”; and `Cc1cc(C(C)(C)C)c(O)c(C)c1CC1=NCCN1`, with “inactive”. On the same count and under the same terms, the value for `CC(=O)Nc1ccc(S(=O)(=O)Nc2ccc([N+](=O)[O-])cc2)cc1` was “inactive”; that for `CCCOC(=O)C(C)O` (stereo not given) was “inactive”. Turning to `NS(=O)(=O)c1ccc(NC(=O)CCC(=O)O)cc1`, the Potency entry is “inactive”. In the case of `CC(C)=O`, the Potency result was “inactive”.

For `O=C(O)C(=O)Cc1ccccc1`, the Potency entry is “inactive”. In the case of `CCCCC(CC)COCCO` (stereo not given), the Potency entry was “inactive”. On the same count and under the same terms, then `CC(COC(C)(C)C)OCCCO` (stereo not given), with “inactive”. Consider `N[C@@H](COP(=O)(O)O)C(=O)O`, for which the activation was -2.56% [at 19 µM] (inactive).

In the case of `CCCCN`, the Potency entry is “inactive”.

Consider `CC(=C(CCOC(=O)C(C)C)SSC(CCOC(=O)C(C)C)=C(C)N(C=O)Cc1cnc(C)nc1N)N(C=O)Cc1cnc(C)nc1N`, for which the Potency entry was “inactive”.

Turning to `CCCC/C=C/C=C\C=O`, the Potency result was “inactive”. The same measure, in the same setting: then `CCCC(=O)C(C)=O`, with “inactive”.

Turning to `Oc1cn2c(n1)Nc1ccc(Cl)c(Cl)c1C2`, the activation is 5.1% [at 19 µM] (inactive). In the case of `CC1COc2ccccc2N1` (stereo not given), the Potency result is “inactive”. As to `CCCCCCOC(=O)CC`, the Potency result is “inactive”. On the same count and under the same terms, the value for `CCCCCCCCC(=O)Cl` was “inactive”.
